High-throughput results as filed in PubChem.
Rows were chosen to be rich in hits. Some 14% of all compounds tested hit in one or more screens of this group.
CRE Fsk mod – Cell signaling CRE-BLA (Fsk stim); Potency, µM (doses to about 38.2 µM), inactives show at the top dose activity change, negative = inhibition, usual class: activators; AID 662, 2007; CHO CRE-bla reporter (cAMP response element driving beta-lactamase), forskolin EC10, beta-lactamase ratio; 71,000 tested, 2.5% active; active = well fitted activation curve with a large enough effect in the signal ratio, with a control signal flat, not every such curve was filed as active; inconclusive = small, poorly fitted or top-dose-only effect, or effect the other way, or a change in a side signal; the % refers to the signal ratio; also: potency is read from the fitted curve at half-maximal effect; % of control where 0% means no effect
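Modulation of forskolin signalling: compounds in titration series added with EC10 NKH 477 to CHO cells carrying a CRE-driven beta-lactamase reporter, 3 h, 37C. CCF4 FRET ratio (460/530 nm, ex 405 nm) gives %activity and AC50.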
4-MU autofl – qHTS Assay for Spectroscopic Profiling in 4-MU Spectral Region | AID 589, 2007 | 59,000 tested, 11% active | compound autofluorescence, 340/450 nm, 4-MU equivalents; stronger effect = higher value | max dye-equivalent concentration, M; in the data active = max dye-equivalent concentration above about 10 nM; inconclusive = mostly about 1.1 nM to 9.6 nM
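Intrinsic fluorescence at 340/450 nm (ex/em) was read after 15 min at room temperature in pH 8.0, 100 mM Tris. Each compound concentration expressed as 4-MU-equivalent concentration from a six-point 4-MU standard series on each plate.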
A350 autofl – qHTS Assay for Spectroscopic Profiling in A350 Spectral Region; Compound autofluorescence, 340/450 nm, Alexa 350 dye-equivalents; stronger effect = higher value; max dye-equivalent concentration, M; 59,000 tested, 11% active; in the data active = max dye-equivalent concentration above about 10 nM; inconclusive = mostly about 1.1 nM to 9.6 nM
HSD17B inhib – qHTS Assay for Inhibitors of HSD17B4, hydroxysteroid (17-beta) dehydrogenase 4; AID 893, 2007; 75,000 tested, 7.6% active; Potency, µM (top dose mostly 57.1 µM), without a hit: at the highest dose activity change, negative = inhibition, actives largely listed as inhibitors; 3-hydroxyacyl-CoA dehydrogenase type-2 (Homo sapiens), Q99714; recombinant HSD17B10, NADH fluorescence kinetic;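 also: the protocol describes HADH2 (HSD17B10) and not the HSD17B4 of the title; potency is read from the fitted curve at half-maximal effect; % is scaled to controls: 0 for no effect and ±100 for the full control effect; nearly all actives have a fitted effect of over 70% in size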
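Enzyme plus compound, 15 min room temperature; substrate mix added (NAD+ 1 mM, beta-hydroxybutyryl-CoA 90 uM final); plates read kinetically for NADH fluorescence. HADH2 was His-tagged, E. coli-derived, 20 nM.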
HADH2 inhib – qHTS Assay for Inhibitors of HADH2 (Hydroxyacyl-Coenzyme A Dehydrogenase, Type II) | 73,000 tested, 3.4% active | AID 886, 2007 | Potency, µM (series often up to 57.1 µM), without a hit: top-dose activity change, negative = inhibition, actives largely listed as inhibitors | recombinant HADH2, NADH fluorescence, beta-hydroxybutyryl-CoA; also: potency is read from the fitted curve at half-maximal effect; % is scaled to controls: 0 for no effect and ±100 for the full control effect; nearly all actives have a fitted effect of over 60% in size
Target sequence (Q99714 whole entry, looked up, one chain of several): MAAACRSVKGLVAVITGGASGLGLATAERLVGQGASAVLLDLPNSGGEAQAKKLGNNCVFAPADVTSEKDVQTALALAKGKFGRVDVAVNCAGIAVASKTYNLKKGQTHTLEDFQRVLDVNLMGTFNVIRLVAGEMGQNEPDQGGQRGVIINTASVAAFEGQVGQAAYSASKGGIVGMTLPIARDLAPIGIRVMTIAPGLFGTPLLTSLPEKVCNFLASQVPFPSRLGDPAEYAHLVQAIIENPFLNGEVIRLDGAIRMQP
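Activity measured as NADH fluorescence gain (360/450 nm), taken as the change between first and last reads of a 4-min kinetic run. Conditions: pH 9.0 Tris buffer, 20 nM E. coli-expressed His-tagged enzyme, 1 mM NAD+, 90 uM beta-hydroxybutyryl-CoA; 15-min compound preincubation.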
AID923 – qHTS Assay for Allosteric/Competitive Inhibitors of Caspase-1: Spectroscopic Profiling in AFC Spectral Region | compound fluorescence, AFC spectral region (405/520 nm) | Potency, µM (titrated, usually from 57.5 µM), inactives show at the highest dose fluorescence increase, usual class: activators | 75,000 tested, 1.1% active; also: potency is read from the fitted curve at half-maximal effect; 0% is about no effect
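Baseline compound fluorescence (AFC region, 405 nm ex/520 nm em) taken from the intercept of kinetic reads with 50 nM caspase-1 and 5 uM Ac-WEHD-AFC; normalized to an on-plate AFC standard curve; compounds titrated up to 57 uM.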
An asterisk follows results filed as active; i = inactive; ? = inconclusive; · = not tested or not shown; ! = a repeat was not active; [ ] = another dose, or the depositor's remark. Unless noted, calls follow the shape of the dose curve; as a rule, active = well fitted curve in the direction sought with a large enough effect; inconclusive = small, poorly fitted or top-dose-only effect, or another doubt; inactive = no such curve, though single readings can be large; an effect the other way counts as inactive or inconclusive.

SMILES | CRE Fsk mod | 4-MU autofl | A350 autofl | HSD17B inhib | HADH2 inhib | AID923
O=C(Nc1ccc(-c2nc3cccnc3s2)cc1)c1ccc(Br)o1 | 6.0% | · | · | 25.1µM* | 26.9% | 11.7%
CC1(C)O[C@@H]2C[C@H]3[C@H]4C[C@H](F)C5=CC(=O)C=C[C@@]5(C)[C@@H]4[C@H](O)C[C@]3(C)[C@]2(C(=O)CO)O1 | -0.5%[17.1 µM] | 2.32e-08M* | 2.43e-08M* | -16.1%[25.6 µM] | -9.5%[25.6 µM] | 3.9%[25.7 µM]
O=S(=O)(Nc1cccc2ccccc12)N1CCCC1 | -5.7% | ? | ? | 31.6µM* | 31.6µM* | 0.3%
CCN(C(C)=O)c1nnc(CSc2nc3ccccc3s2)s1 | 12.6µM* | i | i | ? | -11.1% | -0.5%
O=C(Nc1cccc(F)c1)c1cccc(S(=O)(=O)N2CCOCC2)c1 | -7.2% | 1.81e-07M* | 2.2e-07M* | ? | 14.8% | 15.0%
CCOC(=O)c1[nH]c2cc(OC)c(OC)cc2c1NC(=O)c1ccc2c(c1)OCO2 | · | · | · | ? | 9.8% | 1.0%
COc1ccc(CCNC(=O)c2cnc3scc(C)n3c2=O)cc1OC | ? | · | · | ? | -25.4% | -3.3%
COC(=O)[C@@]1(Cc2ccccc2)[C@H]2c3cc(C(=O)N4CCCC4)n(CC4CC4)c3C[C@H]2CN1C(=O)c1ccccc1 | -15.0% | · | · | -16.3% | -8.6% | -0.4%
Nc1c2c(nc3ccn(-c4ccccc4)c(=O)c13)CCCCC2 | ? | 2.59e-08M* | ? | 31.6µM* | ? | 1.2%
CNc1nc(NC)nc(-n2c(C(F)(F)F)nc3ccccc32)n1 | 12.6µM* | i | ? | 8.9% | 0.9% | -0.2%
CCCC1(C(=O)OC)C=C2C(=C(C(C)C)C(=O)C2C)CN1 (centres undefined) | ? | · | · | -11.6% | 16.0% | 6.3%
CCc1nn(CC(=O)NCCCN2CCCC2=O)c(=O)c2cc3sccc3n12 | 13.1% | · | · | -0.7% | -4.1% | -2.8%
COc1ccccc1N1CCN(c2nc(-c3ccccc3)cc(C(F)(F)F)n2)CC1 | -0.6% | i | i | 11.5% | -1.6% | 0.8%
COc1ccc(Cc2ccccc2C(=O)O)c2ccccc12 | 15.6%[7.6 µM] | i | i | 4.0%[11.4 µM] | 3.2%[11.4 µM] | 4.8%[11.5 µM]
Cc1cccn2cc(-c3ccccc3)nc12 | 5.8% | i | ? | 25.1µM* | ? | -0.7%
CCN(CC)CCNC(=O)c1c(O)c2cc(OC)c(OC)cc2[nH]c1=O | 4.1% | 8.61e-08M* | 7.1e-08M* | ? | 6.5% | -1.7%
O=C(Nc1ccc2oc(-c3ccccc3F)nc2c1)c1ccc2c(c1)OCCO2 | -13.1% | 1.13e-08M* | 1.24e-08M* | 31.6µM* | ? | 0.5%
Cc1ccc(C(=O)O)cc1 | -8.6% | · | · | -11.0% | -7.7% | 2.3%
CCCn1c(-c2ccc(F)cc2)nc2c(NC3CCN(Cc4ccccc4)CC3)nc(C)nc21 | 5.8% | · | · | 31.6µM* | ? | 1.0%
O=[N+]([O-])c1cc(Cl)cc2c1nc(NCCO)c1ccccc12 | ? | i | i | -2.0%[11.4 µM] | -7.5%[11.4 µM] | -4.5%[11.5 µM]
CCCCCn1c(Sc2nc3ccccc3s2)nc2c1c(=O)[nH]c(=O)n2C | 12.6µM* | i | i | -3.8% | 18.1% | 0.6%
CC(=O)N1CCN(C(=O)CNc2cc(C(F)(F)F)ccc2OCC(F)(F)F)CC1 | 1.6% | i | i | 1.2% | -8.4% | -0.4%
Cc1nc(Sc2nnnn2C)c2c3c(sc2n1)CCC3 | -8.3% | 1.31e-08M* | 1.66e-08M* | 12.6µM* | -5.9% | -0.4%
Cc1cc(N2CCN(C)CC2)nc2ccc(NC(=O)CCC(=O)NCCC3=CCCCC3)cc12 | ? | 1.53e-07M* | 1.38e-07M* | ? | -16.6% | 0.7%
CCOC(=O)CCN1C(=O)[C@H]2[C@H]3[C@H](O)[C@H](O)C/C(=N/NC(=O)OCc4ccccc4)[C@H]3CC[C@@H]2C1=O | · | · | · | 1.6%[11.4 µM] | -3.1%[11.4 µM] | -0.5%[11.5 µM]
SMILES | CRE Fsk mod | 4-MU autofl | A350 autofl | HSD17B inhib | HADH2 inhib | AID923
COc1ccc(CNc2nc(-c3ccoc3)nc3ccccc23)c(OC)c1 | ? | i | i | -23.5% | 20µM* | 3.8%
CN(C)C(=O)c1ccc(-c2ccc3ncnc(N(C)C)c3c2)cc1 | ? | i | i | -0.6% | 3.3% | 2.1%
CC(=O)Nc1ccc(C2NC(C(=O)O)CCC2C)cc1 (centres undefined) | · | · | · | 4.1%[11.4 µM] | -9.5%[11.4 µM] | 1.4%[11.5 µM]
Cc1cc(C)n2nc(SCc3cc(=O)n4c(C)cccc4n3)nc2n1 | 0.631µM* | ? | ? | 2.8% | -11.7% | 0.3%
O=C1CCCC2=C1C(c1ccccc1O)C1=C(CCCC1=O)O2 | -13.7% | i | i | 4.8% | 0.3% | 1.2%
Cc1cnc(CNc2nc(-c3ccc(C(=O)N(C)C)cc3)nc3ccccc23)cn1 | 7.94µM* | i | i | -5.9% | 12.2% | 0.1%
O=C(CCn1c(=O)[nH]c2ccsc2c1=O)N1CCc2ccccc2C1 | ? | i | i | -2.8% | -1.4% | -0.9%
CC1=CC(=O)CC(C)(C)C1(O)/C=C/C(C)=C\C(=O)O (centres undefined) | 0.2% | · | · | 8.2% | -0.2% | 3.5%
Oc1ccccc1C(Sc1nc2ccccc2s1)Sc1nc2ccccc2s1 | -9.6%[7.6 µM] | i | i | ? | 2.51µM* | -2.3%[11.5 µM]
COC(=O)c1sccc1NC(=O)c1ccco1 | 12.6µM* | i | i | ? | -25.4% | 2.4%
COC(=O)[C@@H]1[C@@H]2C[C@H]3c4[nH]c5cc(OC)ccc5c4CCN3C[C@@H]2C[C@H](OC(=O)/C=C\c2cc(OC)c(OC)c(OC)c2)[C@H]1OC | 22.8%[17.1 µM] | i | i | -16.7%[25.6 µM] | 6.6%[25.6 µM] | 5.0%[25.7 µM]
CCOc1ccc2[nH]c(=O)c(CN(CCO)C(=O)c3ccccc3F)cc2c1 | 8.0% | 5.18e-07M* | 7.73e-07M* | 31.6µM* | 14.5% | -1.9%
C/C=C\C[C@H](C)[C@H](O)[C@H]1C(=O)N[C@@H](CC)C(=O)N(C)CC(=O)N(C)[C@@H](CC(C)C)C(=O)N[C@@H](C(C)C)C(=O)N(C)[C@@H](CC(C)C)C(=O)N[C@@H](C)C(=O)N[C@@H](C)C(=O)N(C)[C@@H](CC(C)C)C(=O)N(C)[C@@H](CC(C)C)C(=O)N(C)[C@@H](C(C)C)C(=O)N1C | -9.5%[17.1 µM] | 4.03e-08M*! | 3.12e-08M*! | 4.4%[25.6 µM] | -3.1%[25.6 µM] | 2.0%[25.7 µM]
O=[N+]([O-])c1c(Cl)cc(Cl)cc1Cl | -7.5% | · | · | -0.4% | -0.6% | 0.8%
C=C(C)[C@H]1CC[C@]2(CO)CC[C@]3(C)[C@@H](CC[C@H]4[C@@]5(C)CC[C@@H](O)C(C)(C)[C@@H]5CC[C@@]43C)[C@H]12 | -3.8%[17.1 µM] | i | i | -0.5%[25.6 µM] | -0.2%[25.6 µM] | -0.2%[25.7 µM]
O=S(=O)(C[C@H](O)C(Cl)(Cl)Cl)NNc1ccccc1 | -8.9%[7.6 µM] | i | i | -0.2%[11.4 µM] | -0.8%[11.4 µM] | 2.9%[11.5 µM]
COc1ccc(Oc2ncc3nc(CCc4ccccc4)c(=O)n(CCC#N)c3n2)cc1 | ? | i | i | -27.9% | -13.8% | 6.4%
O=S(=O)(c1ccc2ccccc2c1)N1CCCCC1 | -7.0% | · | · | -6.7% | -0.5% | -1.4%
